The values below come from publication PMC5540273 (PLoS ONE, 2017).

Among the test systems are TNNI3K; TRKB; TRPM6; TSSK1B; TSSK3; TTK; TXK; TYRO3; ULK1; ULK2; ULK3; VRK2; WEE1; WEE2.
What all share (details): concentration: 1 μM,replicates: in singlicate; n = 1
The test system of a further test is T1, TRKA.
T1 construct: gene NTRK1

A further test concerns T2, TRKC.
T2 construct: gene NTRK3

Test [1] relates to TYK2(JH1domain-catalytic).
In test [2] the test system is TYK2(JH2domain-pseudokinase).
A further test has as its system T3, VEGFR2.
T3 construct: gene KDR

The test system of a further test is T4, VPS34.
T4 construct: gene PIK3C3
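Note: KINOMEscan kinase panel screen.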

For `Cl.Cl.NC[C@H](CC1CCCCC1)NC(=O)c1ccc(-c2ccnc3[nH]ccc23)s1` [GSK1581428], the “%Inh” value in the test with TNNI3K is 0%; in the test with TRKA, 77%; in the test on TRKB it was 26%; with TRKC it was 54%; in the test on TRPM6, 7%; with TSSK1B, 84%. Further, the “%Inh” value turned out to be 25% with TSSK3; 41% in the test on TTK; 0% in the test with TXK; 29% in test [1]; 0% in test [2]; 0% in the test with TYRO3. In addition, the “%Inh” value in the test with ULK1 amounted to 31%; in the test with ULK2, 0%; with ULK3 it was 13%; with VEGFR2 it was 0%; with VPS34 it was 9%; in the test on VRK2 it was 26%. In addition, the results for the “%Inh” value in the test with WEE1 and in the test on WEE2 were 8% and 30%, respectively.
For the molecule `Cc1ccn2nc(-c3ccc(F)cc3)c(-c3ccncc3)c2c1.Cl` [GW457859], the “%Inh” value in the test on TNNI3K is recorded as 0%; in the test on TRKA, 6%; in the test on TRKB, 39%; in the test with TRKC it was 24%; with TRPM6 it was 14%; in the test with TSSK1B, 0%. For the same molecule, the “%Inh” value in the test with TSSK3 is reported as 0%; in the test with TTK it was 0%; with TXK, 20%; in [1], 26%; in [2], 25%; in the test with TYRO3 it was 0%. Besides, the “%Inh” value in the test on ULK1 is recorded as 0%; in the test with ULK2, 0%; in the test with ULK3, 0%; with VEGFR2 it was 19%; in the test on VPS34, 51%; with VRK2, 0%. Also, the “%Inh” value in the test on WEE1 stood at 7%; in the test on WEE2, 0%.
In the case of `CC(=O)c1c(-c2ccncc2)[nH]c(-c2ccncc2)c1C` [GW493036], the “%Inh” value was found to be 0% in the test with TNNI3K; 0% with TRKA; 0% with TRKB; 0% in the test on TRKC; 33% in the test on TRPM6; 34% in the test with TSSK1B. Besides, the “%Inh” value stood at 13% in the test on TSSK3; 3% in the test on TTK; 35% with TXK; 42% in test [1]; 90% in [2]; 0% in the test on TYRO3. Also, the “%Inh” value is on record as 3% in the test on ULK1; 0% in the test with ULK2; 10% in the test with ULK3; 0% in the test on VEGFR2; 50% with VPS34; 55% in the test on VRK2. In addition, the “%Inh” value is 17% in the test with WEE1 and 0% in the test on WEE2.
On to `CCCC(=O)Nc1n[nH]c2ncccc12` [SB-601436], for which the “%Inh” value with TNNI3K is reported as 0%; with TRKA it was 0%; with TRKB, 6%; in the test with TRKC, 28%; with TRPM6, 2%; with TSSK1B it was 0%. The “%Inh” value (in the test with TSSK3; with TTK; in the test on TXK; in test [1]; in test [2]; in the test with TYRO3) was 0% each time. Besides, the “%Inh” value was found to be 0% in the test on ULK1; 18% in the test on ULK2; 0% in the test on ULK3; 0% with VEGFR2; 0% in the test on VPS34; 0% in the test on VRK2. For the same molecule, the “%Inh” value with WEE1 and with WEE2 was 0% each time.
With `COc1ccc(Nc2nccc(N3CCC(NC(=O)c4cccc(C#N)c4)C3)n2)cc1` (centres unmarked) [GSK1379730], the “%Inh” value in the test on TNNI3K was determined as 0%; with TRKA, 40%; with TRKB, 14%; in the test on TRKC, 43%; in the test with TRPM6, 0%; with TSSK1B, 0%. In addition, the “%Inh” value is recorded as 12% with TSSK3; 0% with TTK; 41% in the test with TXK; 44% in test [1]; 18% in test [2]; 0% in the test on TYRO3. Also, the “%Inh” value in the test with ULK1 is on record as 0%; in the test on ULK2, 0%; in the test with ULK3, 10%; in the test on VEGFR2 it was 0%; in the test with VPS34 it was 46%; with VRK2, 0%. Besides, the “%Inh” value with WEE1 was found to be 0%; in the test with WEE2 it was 6%.
For the molecule `C[C@@H]1CNc2c(sc3ccc4nc(-c5ccncc5)ccc4c23)C(=O)N1`, the “%Inh” value in the test with TNNI3K came out at 0%; in the test on TRKA, 0%; with TRKB, 0%; in the test with TRKC it was 0%; with TRPM6, 0%; in the test on TSSK1B, 33%. Moreover, the “%Inh” value is 2% in the test with TSSK3; 16% in the test with TTK; 0% with TXK; 46% in [1]; 59% in test [2]; 0% in the test with TYRO3. The “%Inh” value in the test on ULK1 is 26%; in the test with ULK2, 27%; in the test with ULK3, 0%; with VEGFR2, 13%; with VPS34, 0%; in the test with VRK2 it was 0%. The “%Inh” value with WEE1 and with WEE2 was 0% throughout.
Take `O=C(Nc1cccc(Oc2ccc3nccn3n2)c1)Nc1cccc(C(F)(F)F)c1`: the “%Inh” value amounted to 66% in the test with TNNI3K; 76% in the test with TRKA; 35% in the test with TRKB; 55% with TRKC; 0% in the test with TRPM6; 13% with TSSK1B. Further, the “%Inh” value with TSSK3 came to 0%; in the test on TTK, 0%; in the test on TXK, 22%; in test [1], 9%; in test [2] it was 1%; in the test on TYRO3, 0%. The “%Inh” value in the test on ULK1 was determined as 0%; in the test with ULK2, 0%; with ULK3 it was 3%; in the test with VPS34 it was 14%; in the test with VRK2, 0%; in the test on WEE1, 0%. The “%Inh” value with WEE2 worked out at 9%.
Consider `COC(=O)c1cccc(NC(=O)NC2CCN(c3ccnc(Nc4cc(OC)c(OC)c(OC)c4)n3)C2)c1` (centres unmarked) [GSK1379767], for which the “%Inh” value was found to be 0% with TNNI3K; 97.1% with TRKA; 81% in the test on TRKB; 95.6% in the test on TRKC; 0% in the test on TRPM6; 9% in the test with TSSK1B. In addition, the “%Inh” value in the test on TSSK3 was determined as 13%; in the test on TTK, 0%; with TXK, 0%; in test [1], 40%; in test [2], 18%; with TYRO3 it was 0%. The “%Inh” value with ULK1 came out at 0%; with ULK2 it was 0%; in the test on ULK3 it was 58%; in the test with VEGFR2, 15%; in the test with VPS34, 0%; in the test on VRK2, 25%. Further, the “%Inh” value with WEE1 worked out at 8%; with WEE2, 0%.
In the case of `Cn1ccc2ncnc(Oc3ccc(NC(=O)Nc4cccc(C(F)(F)F)c4)c(F)c3)c21`, the “%Inh” value stood at 82% in the test with TNNI3K; 100% with TRKA; 88% in the test on TRKB; 96.4% in the test on TRKC; 0% in the test on TRPM6; 0% in the test with TSSK1B. Besides, the “%Inh” value in the test with TSSK3 was determined as 0%; in the test on TTK it was 18%; in the test on TXK, 0%; in test [1] it was 0%; in [2], 0%; in the test on TYRO3 it was 3%. In addition, the “%Inh” value in the test with ULK1 is on record as 0%; in the test with ULK2, 0%; in the test on ULK3 it was 0%; with VEGFR2, 99.1%; with VPS34 it was 0%; in the test with VRK2, 0%. Further, the “%Inh” value came out at 43% in the test with WEE1 and 0% in the test on WEE2.
